Bioassay records from PubChem.
Hits are enriched below; roughly 10% of the tested compounds scored in any of these assays.
JMJD2A Tudor – qHTS Assay for Inhibitors of JMJD2A-Tudor Domain | Potency, µM (top dose mostly 114 µM), for inactives: top-dose activity change, negative = inhibition, usual class: inhibitors | AID 504339, 2011 | Lysine-specific demethylase 4A (Homo sapiens), O75164 | AlphaScreen JMJD2A-Tudor / H3K4me3 peptide binding | 390,000 tested, 4.4% active; further: on the % scale 0 is the no-effect control and ±100 the full control effect; nearly all actives have a fitted effect of over 50% in size
BAZ2B inh – qHTS Assay for Inhibitors of BAZ2B | AlphaScreen BAZ2B-H3K14Ac peptide displacement | 360,000 tested, 4.4% active | Potency, µM (titrated, usually from 114 µM), for inactives: at the top dose activity change, negative = inhibition, actives largely listed as inhibitors; further: on the % scale 0 is the no-effect control and ±100 the full control effect; nearly all actives have a fitted effect of over 60% in size
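Complex of BAZ2B and biotin-H3K14Ac (50 nM apiece) forms over 30 min at RT, then faces library compounds up to 110 uM for another 30 min; AlphaScreen beads added, 20 min dark incubation, luminescence read.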
HP1b binding inh – HTS for Inhibitors of HP1-beta Chromodomain Interactions with Methylated Histone Tails; 390,000 tested, 0.56% active; AlphaScreen HP1-beta / biotin-H3K9me3 peptide binding; Potency, µM (series often up to 114 µM), without a hit: at the top dose activity change, negative = inhibition, most hits filed as inhibitors; AID 540317, 2011; further: nearly all actives have a fitted effect of over 70% in size
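HP1-beta protein (50 nM final) preincubated 30 min at room temperature with biotinylated H3(1-18)K9me3 peptide (50 nM) in PBS pH 7.4, 0.01% Tween-20, then compound added for 30 min. AlphaScreen streptavidin donor/nickel chelate acceptor beads (10 ug/mL final), 30 min dark, luminescence read.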
G9a inh – qHTS Assay for Inhibitors of Histone Lysine Methyltransferase G9a. Histone-lysine N-methyltransferase EHMT2 (Homo sapiens), Q96KQ7. G9a H3K9 monomethylation, AlphaScreen, 2 h. Potency, µM (titrated, usually from 102 µM), for the others: at the highest dose activity, negative = inhibition, most hits filed as inhibitors. 350,000 tested, 8.8% active; further: on the % scale 0 is the no-effect control and ±100 the full control effect; nearly all actives have a fitted effect of over 75% in size
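G9a (20 nM) was preincubated 15 min with compound, then reacted 2 h at room temperature with 500 nM biotin-H3K9 peptide and 20 µM SAM. Monomethyl-H3K9 detected by AlphaScreen using anti-H3K9me1 antibody.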
GLS inh – qHTS for Inhibitors of Glutaminase (GLS); Glutaminase kidney isoform, mitochondrial (Homo sapiens), O94925; GLS enzymatic activity, qHTS titration; Potency, µM (highest dose often 45.5 µM), for the others: at the top dose activity change, negative = inhibition, most hits filed as inhibitors; 410,000 tested, 0.21% active; AID 624170, 2012; further: on the % scale 0 is the no-effect control and ±100 the full control effect
Target sequence (O94925 whole entry, looked up, canonical isoform): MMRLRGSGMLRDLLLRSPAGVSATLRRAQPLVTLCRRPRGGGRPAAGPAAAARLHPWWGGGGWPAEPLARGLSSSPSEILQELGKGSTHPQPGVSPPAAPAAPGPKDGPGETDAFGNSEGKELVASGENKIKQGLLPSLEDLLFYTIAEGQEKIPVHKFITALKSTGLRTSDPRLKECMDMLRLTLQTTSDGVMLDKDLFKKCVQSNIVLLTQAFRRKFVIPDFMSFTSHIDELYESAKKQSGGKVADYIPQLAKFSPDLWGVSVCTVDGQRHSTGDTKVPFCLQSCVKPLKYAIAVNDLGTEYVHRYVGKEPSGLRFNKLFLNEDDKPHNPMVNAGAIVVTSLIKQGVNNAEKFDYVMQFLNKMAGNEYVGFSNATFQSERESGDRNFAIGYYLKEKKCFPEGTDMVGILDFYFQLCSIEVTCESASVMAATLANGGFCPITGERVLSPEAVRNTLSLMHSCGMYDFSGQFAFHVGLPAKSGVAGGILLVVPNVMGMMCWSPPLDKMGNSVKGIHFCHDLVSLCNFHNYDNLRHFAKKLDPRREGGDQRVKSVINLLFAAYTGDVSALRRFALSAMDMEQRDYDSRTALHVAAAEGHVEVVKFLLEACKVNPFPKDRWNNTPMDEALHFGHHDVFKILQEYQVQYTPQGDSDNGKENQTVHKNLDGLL
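hKGA; 45 mM KH2PO4 pH 8.2 + 0.02% Tween-20; cpd via pin tool; 1 mM Gln soln; GluOx/HRP/Amplex Red; RT 30 min; fluor. t0 & final.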
* hit, by the source's call; u = inconclusive; x = not tested or not shown; [ ] = remark or other dose. The call rests on the fitted dose curve; in most records, active means well fitted curve in the direction sought with a large enough effect; inconclusive means small, poorly fitted or top-dose-only effect, or another doubt; inactive means no such curve, though single readings can be large; an effect the other way counts as inactive or inconclusive. Potency means the concentration at half of the fitted maximal effect.

SMILES	JMJD2A Tudor	BAZ2B inh	HP1b binding inh	G9a inh	GLS inh
COc1cccc2[nH]c3ccccc3c(=O)c12	-1%	-5%	23%	7%	2%
Nc1ccccc1Nc1ccccc1	45µM*	45µM*	u	x	1%
O=C(O)c1ccc(/C=N/NC(=O)c2cc(-c3cccs3)nc3ccccc23)cc1	-6%	-8%	19%	10%[59 µM]	31%
O=C(Nc1ccccc1Cl)c1ccn[nH]1	-13%	3%[57.1 µM]	26%	46%	-4%
O=C(O)CCc1ccc(-c2ccccc2)n1Cc1ccco1	u	50µM*	3%	32µM*	7%
CCCCSCc1ccc(C(=O)O)o1	-16%	9%	64%	5%[59 µM]	2%
COc1ccc(C2C3=C(Nc4ncnn42)c2ccccc2CCC3)cc1 (centres undefined)	-18%	-8%	17%	u	-8%
C[C@H](NC(=O)[C@H]1N2C(=O)c3ccccc3C2SC1(C)C)C(=O)NCc1ccncc1 (some centres undefined)	4%	-24%	36%	-8%[59 µM]	-12%
Cc1ccc(C2(C(F)(F)F)NC(=O)N3CCN=C3S2)cc1 (centres undefined)	5%	-3%	36%	u	2%
O=C(CSCC(=O)N1CCOCC1)Nc1nc(-c2ccccc2)cs1	-9%	1%	25%	-2%	7%
CCOc1cc(CNc2ccc3[nH]c(=O)[nH]c3c2)ccc1OCC(=O)NC(C)(C)C	-31%	-5%	-11%	5µM*	80%
COc1ccc(OC)c(/C=N/NC(=O)C(=O)N2CCCC2)c1	-8%	-2%	69%	28%	-4%
COCCN(C(=O)COC(=O)c1ccccc1NCc1ccco1)c1c(N)n(Cc2ccccc2)c(=O)[nH]c1=O	-16%	-30%	22%	79µM*	-4%
Fc1ccccc1CSc1ccc(-c2ccco2)nn1	10%	-6%	6%	40µM*	0%
COC(C[C@@H]1O[C@@H]1[C@@H](O)[C@H](C)OCc1ccccc1)OC	-10%	-1%	50%	38%[59 µM]	-3%
Cc1ccc2nc3c(nc2c1C)C(O)=C3O	-18%	-3%	u	13µM*	u
O=S1(=O)C[C@@H]2N=C(N/N=C/c3ccccc3)S[C@@H]2C1	-12%	-4%	3%	u	-6%
COc1cccc(-c2cc(NCc3cccnc3)ncn2)c1	x	x	x	2%[0.501 µM]	x
Cc1sc2ncn(CCn3cnc4sc(C)c(C)c4c3=O)c(=O)c2c1C	-16%	4%	41%	-10%[59 µM]	-16%
Cc1ccc(NC(=O)CCc2nc3sc4c(c3c(=O)[nH]2)CCCC4)c(Br)c1	u	50µM*	2%	u	0%
CCCC(C(=O)O)n1c(O)c(C=C2N=c3ccccc3=N2)sc1=S (centres undefined)	20µM*	-32%	-2%	u	7%
O=C(CSc1ccc(Cl)cc1)Nc1cccc(-c2nnc(-c3ccco3)o2)c1	-12%	0%	11%	25%[59 µM]	3%
COc1ccccc1C(=O)Nc1ccc(-c2nnn(CC(=O)N3CCN(C(=O)c4ccco4)CC3)n2)cc1	-14%	1%	9%	u	1%
COc1cccc(C(=O)NC(=S)Nc2ccc(N3CCCC3)cc2)c1	40µM*	13µM*	u	8.9µM*	37%
Cc1ccc(NC(=O)CN2C(=O)S/C(=C\c3ccc(C(=O)O)cc3)C2=O)cc1	u	56µM*	28%	2%	u
SMILES	JMJD2A Tudor	BAZ2B inh	HP1b binding inh	G9a inh	GLS inh
COc1ccc(N(CC(=O)NCc2ccc3c(c2)OCO3)S(=O)(=O)c2c(C)nn(C)c2C)cc1	-4%	7%	24%	79µM*	-1%
CC(NCC(=O)Nc1ccccc1C(=O)NC1CC1)c1ccc(F)cc1F (centres undefined)	-6%	-15%	39%	19%[12.7 µM]	-9%
COc1ccc(NC(=O)C2CCCN2c2ccc(OC)c(OC)c2)cc1OC (centres undefined)	-13%	0%	23%	71µM*	42%
COc1cc(C2C3C(=O)N(Cc4ccccc4)C(=O)C3ON2c2ccccc2)cc(OC)c1O (centres undefined)	-32%	u	-10%	50µM*	5%
O=C(O)CNS(=O)(=O)c1cccc2nsnc12	14µM*	-27%	10%	3%[12.7 µM]	7%
O=C(Nc1cccc(C(F)(F)F)c1)c1cc(Br)cc2c1OCC2	-7%	0%	16%	-4%	0%
O=C(O)CCN1C(=O)C2C3CC(C2C1=O)C1C(c2ccccc2)c2sc(=O)n(-c4ccccc4)c2SC31 (centres undefined)	-8%	u	-11%	45µM*	-10%
Cc1ccc2sc(N(CCCN(C)C)C(=O)c3ccco3)nc2c1C	u	-27%	7%	u	4%
CCn1c(/C=C/N(C(C)=O)c2ccccc2)[n+](CCCS(=O)(=O)[O-])c2cc(Cl)c(Cl)cc21	-17%	-13%	29%	15%[12.7 µM]	0%
Cc1cc(=O)oc2cc(NC(=S)NCc3ccccn3)ccc12	-18%	u	26%	40µM*	9%
O=c1cc[nH]c2c1ccc1c(=O)cc[nH]c12	u	-26%	14%	45µM*	-5%
Cc1c(C(=O)O)cccc1[N+](=O)[O-]	-8%	u	22%	2%[0.501 µM]	-10%
CC(C)[C@H](NC(=O)OC(C)(C)C)C(=O)N/N=C/c1cccc2nccnc12	-8%	-39%	18%	4.5µM*	12%
Cc1ccc(N/C=C/C(=O)c2cccs2)cc1C	1%	0%	62%	-1%	18%
CCN(C[C@H]1N[C@@](C)(C(=O)OC)[C@H]2C(=O)N(Cc3ccccc3)C(=O)[C@@H]12)S(=O)(=O)c1ccc(F)cc1	-10%	x	32%	x	2%
N#CCCN(C(=O)COC(=O)c1ccc2c(=O)n3c(nc2c1)CCC3)c1ccccc1	14µM*	-6%	-8%	31%	-14%
CCOC(=O)c1c(S(=O)(=O)N2CCCC(C(=O)Nc3ccccn3)C2)c(C)n(C)c1C (centres undefined)	-25%	-9%	15%	4%[59 µM]	-1%
Clc1cccc(N/N=C/c2ccc(N3CCOCC3)cc2)c1	u	-8%[57.1 µM]	-3%	32µM*	2%
Oc1ccccc1C1=Nc2ncnn2C(c2ccccc2)C1 (centres undefined)	-23%	-25%	2%	18µM*	-23%
CC1CCC(=O)N(CCC#N)CC1 (centres undefined)	-8%	-30%	23%	50µM*	0%
COc1ccccc1N(C)S(=O)(=O)c1ccc(C(=O)NCC(c2ccco2)N2CCCCC2)cc1 (centres undefined)	-25%	x	10%	x	2%
